Measurements: PubChem BioAssay (EPA / NIEHS)
Several values for one entry are separate records, joined by “and”; a condition that tells them apart may be missing. Equal entries are not always repeated. Inconclusive results are not listed. The source holds several records for some structures; these can differ, active in one and inactive in another. Activity calls are given as the source filed them. Rule for the calls, unless noted: active = hit-call score of the fitted dose curve at least 0.9, where 1 is the maximum; inactive = score below 0.9.

Key:
[1] = molecular target: Myc proto-oncogene protein (Homo sapiens) (UniProt P01106); assay: ATG_Myc_CIS: Attagene CIS-FACTORIAL HepG2 Assay for human Myelocytomatosis (Myc) Proto-Oncogene Transcription Factor (AID 2282990); details: HepG2, Attagene cis-reporter transcription factor activity; actives raise or lower the signal
Outline: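 Multiplexed cis-reporter transcription in HepG2 cells after 24 h chemical treatment. Reporter mRNA measured by RT-PCR and capillary electrophoresis fluorescence; activity fitted bidirectionally against DMSO control.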

[2] = ATG_NF_kB_CIS: Attagene CIS-FACTORIAL HepG2 Assay for human Nuclear Factor Kappa B (NF-kB) (AID 2282991); details: HepG2 Attagene cis-factorial NF-kB reporter mRNA; actives raise or lower the signal
Outline: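 HepG2 cells transfected with cis-promoter-driven reporter units, so endogenous transcription factor activity is measured. Reporter mRNA quantified 24 h after dosing by RT-PCR and capillary electrophoresis, with bidirectional fitting against DMSO.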

[3] = ATG_NRF2_ARE_CIS: Attagene CIS-FACTORIAL HepG2 Assay for human Nuclear Factor Erythroid 2 Related Factor 2 (NFR2) response to Antioxidant Response Elements (ARE) (AID 2282992); details: HepG2 Attagene ARE/NRF2 reporter, transcription factor activity; actives raise or lower the signal
Outline: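 HepG2 cells transiently transfected with multiplexed cis-regulated reporter transcription units measure endogenous transcription factor activity. Reporter mRNA at 24 h is quantified by RT-PCR, fluorescent labelling and capillary electrophoresis, with bidirectional fitting relative to DMSO.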

[4] = ATG_Oct_MLP_CIS: Attagene CIS-FACTORIAL HepG2 Assay for human Octamer-Binding Transcription Factor (Oct) (AID 2282993); details: HepG2 Attagene cis-factorial Oct reporter, mRNA; actives raise or lower the signal
Outline: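 HepG2 cells transiently transfected with cis-promoter-driven multiplexed reporter transcription units, dosed for 24 h. Reporter mRNA quantified by RT-PCR, fluorescent labelling, HpaI digestion and capillary electrophoresis; bidirectional fits versus DMSO baseline.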

[5] = molecular target: Cellular tumor antigen p53 (Homo sapiens) (UniProt P04637); assay: ATG_p53_CIS: Attagene CIS-FACTORIAL HepG2 Assay for human p53 Transcription Factor (AID 2282994); details: HepG2 p53 cis-element reporter, Attagene mRNA; actives raise or lower the signal
Outline: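 HepG2 cells transiently transfected with multiplexed cis-regulated reporter transcription units read endogenous TF activity. After 24 h compound exposure, reporter mRNA was quantified by RT-PCR, fluorescent labelling, HpaI digestion and capillary electrophoresis; bidirectional fits versus DMSO baseline.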

[6] = BSK_3C_TissueFactor: BioMAP Diversity Plus: 3C Assay for Tissue Factor Biomarker Activity (AID 2282997); details: BioMAP 3C HUVEC, tissue factor biomarker readout; actives raise or lower the signal
Outline: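 Primary human umbilical vein endothelial cells in the 3C system were exposed to test chemical for 24 h, then Tissue Factor measured by ELISA. Activity was fitted bidirectionally against DMSO as negative control and baseline.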

[7] = BSK_3C_uPAR: BioMAP Diversity Plus: 3C Assay for Urokinase-type plasminogen activator receptor (uPAR) Biomarker Activity (AID 2282998); details: BioMAP 3C HUVEC, uPAR biomarker ELISA; actives raise or lower the signal
Outline: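 Human umbilical vein endothelial primary cells were exposed to test chemical for 24 h. Cell-surface uPAR was then quantified by ELISA, and responses were fitted bidirectionally against DMSO as negative control and baseline.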

[8] = BSK_3C_VCAM1: BioMAP Diversity Plus: 3C Assay for Vascular cell adhesion molecule 1 (VCAM1) Biomarker Activity (AID 2282999); details: BioMAP 3C HUVEC, VCAM1 ELISA, cytokine-stimulated; actives raise or lower the signal
Outline: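 Human umbilical vein endothelial cells were dosed with compound for 24 h, after which cell-surface VCAM-1 was quantified by ELISA. Bidirectional curve fitting used DMSO as negative control and activity baseline.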

[9] = BSK_4H_Eotaxin3: BioMAP Diversity Plus: 4H Assay for Eotaxin 3 Biomarker Activity (AID 2283000); details: primary human endothelial cells (HUVEC); actives raise or lower the signal
Outline: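 HUVEC, 24 h post-dose, ELISA for Eotaxin-3/CCL26. Gain or loss of signal fitted bidirectionally vs DMSO baseline.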

[10] = molecular target: human Peroxisome Proliferator-activated Receptor alpha (PPARa), PPARA (gene 5465) (UniProt Q07869); assay: ATG_PPARa_TRANS: Attagene TRANS-FACTORIAL HepG2 Assay for human Peroxisome Proliferator-activated Receptor alpha (PPARa) (AID 2283001; active = hit-call score of the fitted dose curve at least 0.9, where 1 is the maximum;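 for AC50: potency for gain of reporter signal over DMSO so agonist or activator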)
Outline: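 HepG2 cells transiently transfected with multiplexed GAL4-UAS reporter units and chimeric NR-Gal4 constructs were dosed for 24 h. Reporter mRNA was measured by RT-PCR with fluorescent labelling and capillary electrophoresis; gain of signal fitted against DMSO.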

Measured: AC50

Sequence of Myc proto-oncogene protein (Homo sapiens) (P01106 whole entry, looked up): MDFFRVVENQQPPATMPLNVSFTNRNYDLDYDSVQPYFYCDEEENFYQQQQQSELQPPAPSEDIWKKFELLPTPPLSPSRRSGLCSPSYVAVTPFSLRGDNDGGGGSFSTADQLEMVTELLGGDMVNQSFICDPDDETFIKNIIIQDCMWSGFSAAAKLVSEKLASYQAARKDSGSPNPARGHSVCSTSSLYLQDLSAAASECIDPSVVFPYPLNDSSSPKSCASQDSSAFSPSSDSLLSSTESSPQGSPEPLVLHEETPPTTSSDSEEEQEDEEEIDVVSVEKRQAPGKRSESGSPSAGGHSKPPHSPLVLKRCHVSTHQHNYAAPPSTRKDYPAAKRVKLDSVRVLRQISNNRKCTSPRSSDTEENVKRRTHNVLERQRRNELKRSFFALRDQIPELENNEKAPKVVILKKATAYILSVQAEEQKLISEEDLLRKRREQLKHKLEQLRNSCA
Sequence of human Peroxisome Proliferator-activated Receptor alpha (PPARa), PPARA (gene 5465) (Q07869 whole entry, looked up, the tested form may be a part): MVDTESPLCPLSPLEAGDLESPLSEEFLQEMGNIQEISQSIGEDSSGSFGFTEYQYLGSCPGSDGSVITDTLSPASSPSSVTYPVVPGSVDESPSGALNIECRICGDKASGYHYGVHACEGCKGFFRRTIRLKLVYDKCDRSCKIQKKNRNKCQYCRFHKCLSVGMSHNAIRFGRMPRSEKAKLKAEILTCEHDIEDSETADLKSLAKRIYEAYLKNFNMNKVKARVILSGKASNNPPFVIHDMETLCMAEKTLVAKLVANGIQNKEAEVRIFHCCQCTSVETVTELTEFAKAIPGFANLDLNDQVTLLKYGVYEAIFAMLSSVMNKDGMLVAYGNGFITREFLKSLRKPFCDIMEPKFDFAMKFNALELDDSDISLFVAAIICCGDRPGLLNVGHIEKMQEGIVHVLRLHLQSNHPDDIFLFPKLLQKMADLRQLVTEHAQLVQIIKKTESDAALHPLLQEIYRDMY
Sequence of Cellular tumor antigen p53 (Homo sapiens) (P04637 whole entry, looked up): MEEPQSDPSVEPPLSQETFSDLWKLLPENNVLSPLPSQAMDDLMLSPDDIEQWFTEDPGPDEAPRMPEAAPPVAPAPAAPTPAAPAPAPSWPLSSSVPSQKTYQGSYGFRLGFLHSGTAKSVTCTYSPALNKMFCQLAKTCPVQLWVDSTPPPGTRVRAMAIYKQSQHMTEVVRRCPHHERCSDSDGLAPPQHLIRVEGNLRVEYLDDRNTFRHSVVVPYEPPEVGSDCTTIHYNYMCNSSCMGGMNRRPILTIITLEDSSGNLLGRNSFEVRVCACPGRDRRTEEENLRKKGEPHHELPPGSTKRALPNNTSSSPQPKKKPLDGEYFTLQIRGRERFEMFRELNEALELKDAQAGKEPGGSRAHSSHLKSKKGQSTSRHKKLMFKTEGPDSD

N#C[C@@H]1CC(F)(F)CN1C(=O)CNC1CC2CCC(C1)N2c1ncccn1 (stereo partly specified)
not listed: [10]
inactive: all other assays above

O=c1c(-c2ccc(O)cc2)coc2cc(O)ccc12
inactive: [1] | [2] | [3] | [4] | [5] | [7] | [9] | [10]
active: [4] 100 µM | [6] 15.7 µM

CC(C)(C)c1cccc(C(C)(C)C)c1O
active: [1] 152 µM | [3] 167 µM | [4] 166 µM | [5] 177 µM
inactive: [2] | [6] | [7] | [9]

CCCCCCCCCCCCCCCS(=O)(=O)Oc1ccccc1
not listed: [8] | [10]
inactive: all other assays above

CN(C)C=O
inactive: all assays above

CC(=O)CC(C)(C)O
inactive: all assays above

CC(C)(C)c1ccc(O)c(C(C)(C)C)c1
active: [6] 8.52 µM | [7] 9.34 µM | [9] 12.1 µM
not listed: [8] | [10]
inactive: all other assays above

CC[C@H](c1ccc(O)cc1)[C@@H](CC)c1ccc(O)cc1
inactive: [1] | [2] | [4] | [5]
active: [3] 6.58 µM [middle of 4 runs] | [5] 17.5 µM | [6] 32.5 µM | [7] 21.7 µM | [8] 34.2 µM | [9] 27.6 µM

COCC(C)OCC(C)O (stereo unspecified)
not listed: [10]
inactive: all other assays above

CCc1nn(C2CCCCC2)c2cc(C3(C#N)CCC(C(=O)O)CC3)ccc12 (stereo unspecified)
active: [2] 24.9 µM | [7] 7.5 µM | [9] 16.5 µM
not listed: [8] | [10]
inactive: all other assays above

CCCCOCCO
inactive: all assays above

CC(C)(C)CC(C)(C)c1ccc(O)c(-n2nc3ccccc3n2)c1
active: [3] 36.4 µM | [4] 78.5 µM
not listed: [10]
inactive: all other assays above

NCC(F)(F)C(F)(F)C(F)(F)C(F)(F)C(F)(F)C(F)(F)C(F)(F)F
inactive: all assays above

CN1CCN(c2ccccc2/C=C2\SCCN(c3ccc(Cl)c(Cl)c3)C2=O)CC1
active: [3] 3.7 µM | [6] 6.4 µM | [7] 16.2 µM
not listed: [10]
inactive: all other assays above

CCc1ccc(CCOc2ccc(CC3SC(=O)NC3=O)cc2)nc1 (stereo unspecified)
active: [3] 25.6 µM
inactive: [1] | [2] | [3] | [4] | [5] | [6] | [7] | [8] | [9]

O=C(OCCOCCOC(=O)c1ccccc1)c1ccccc1
not listed: [10]
inactive: all other assays above

CC#C[C@]1(O)CC[C@H]2[C@@H]3CCC4=CC(=O)CCC4=C3[C@@H](c3ccc(N(C)C)cc3)C[C@@]21C
active: [1] 160 µM and 100 µM | [2] 67.9 µM | [3] 28.1 µM [middle of 4 runs] | [7] 31.2 µM | [9] 38.1 µM
inactive: [1] | [2] | [6]

CCCCCCCCCCCCN1CCCC1=O
active: [6] 33.6 µM | [7] 31.1 µM | [8] 35.2 µM | [9] 36.9 µM
not listed: [10]
inactive: all other assays above

C#C[C@]1(O)CC[C@H]2[C@@H]3CCC4=CC(=O)CC[C@@H]4[C@H]3CC[C@@]21C
inactive: [1] | [2] | [3] | [4] | [5] | [9]
active: [3] 100 µM and 79.6 µM | [6] 15.3 µM | [7] 5.42 µM

Cc1cc(CCN2CCN(c3nsc4ccccc34)CC2)cc2c1NC(=O)CC2(C)C
active: [3] 4.32 µM | [4] 8.81 µM | [6] 26.9 µM | [7] 26.6 µM | [8] 33.2 µM | [9] 33.6 µM
inactive: [1] | [2] | [5]

Nc1cccc2c(N)cccc12
active: [3] 46.6 µM
inactive: all other assays above

CCC(C)(C)C1CCC(O)CC1 (stereo unspecified)
not listed: [8] | [10]
inactive: all other assays above

O=C1OC2(c3ccccc31)c1cc(Br)c(O)c(Br)c1Oc1c2cc(Br)c(O)c1Br
inactive: [1] | [2] | [3] | [4] | [10]
active: [4] 66.2 µM

Oc1cc2ccccc2c2ccccc12
active: [6] 8.37 µM | [7] 11.2 µM | [9] 7.88 µM
not listed: [8] | [10]
inactive: all other assays above

c1ccc2c(c1)Cc1ccccc1-2
active: [6] 4.37 µM
inactive: all other assays above

OCCC(F)(F)C(F)(F)C(F)(F)C(F)(F)C(F)(F)C(F)(F)C(F)(F)C(F)(F)F
inactive: [1] | [2] | [5] | [6] | [7] | [9] | [10]
active: [1] 150 µM | [2] 24.4 µM | [3] 24.6 µM and 37.3 µM | [4] 46.6 µM and 113 µM | [5] 150 µM | [6] 43.1 µM and 10.6 µM | [7] 19.5 µM and 16.5 µM | [9] 46 µM and 14.9 µM

c1ccc2c(c1)ccc1ccccc12
active: [6] 3.97 µM
not listed: [8] | [10]
inactive: all other assays above

C[C@@H]1C[C@H]2[C@@H]3CCC4=CC(=O)C=C[C@]4(C)[C@@]3(F)[C@@H](O)C[C@]2(C)[C@@]1(O)C(=O)COP(=O)(O)O
active: [9] 8.66 µM
inactive: [1] | [2] | [3] | [4] | [5] | [6] | [7] | [9] | [10]

Cc1oc(-c2ccccc2)nc1CCOc1ccc(C[C@H](Nc2ccccc2C(=O)c2ccccc2)C(=O)O)cc1
inactive: [2] | [3] | [5]
active: [1] 18 µM | [4] 18.2 µM | [6] 36.7 µM | [7] 14.6 µM | [9] 36.2 µM

C=C(C)C(=O)OCCC(F)(F)C(F)(F)C(F)(F)C(F)(F)C(F)(F)C(F)(F)F
inactive: [1] | [2] | [3] | [4] | [5] | [6] | [7] | [9] | [10]
active: [9] 20 µM

Oc1cccc(O)c1
inactive: all assays above

CC1=C(/C=C/C(C)=C/C=C/C(C)=C/C(=O)O)C(C)(C)CCC1
inactive: [1] | [2] | [3] | [4] | [5] | [6] | [7] | [10]
active: [3] 35.7 µM | [4] 24.2 µM | [5] 20.6 µM | [8] 27.9 µM | [9] 9.37 µM | [10] 100 µM

CCCOc1sc(C(=O)N2CCC(c3cc(CN)ccc3F)CC2)c(C)c1Br
inactive: [1] | [2] | [4] | [5]
active: [3] 1.49 µM | [6] 9.59 µM | [7] 5.41 µM | [8] 7.38 µM | [9] 9.89 µM

CCC(=C(c1ccc(O)cc1)c1ccc(OCCN(C)C)cc1)c1ccccc1
inactive: [1] | [2] | [3] | [4] | [10]
active: [1] 13.1 µM | [3] 5.93 µM and 1.95 µM and 1.77 µM | [4] 7.1 µM and 11.1 µM | [6] 11 µM | [7] 7.66 µM | [8] 11.9 µM | [9] 7.42 µM | [10] 11.8 µM
